A number with no mark means an inactive call. Calls of active or inactive are those of the source. The call rests on the fitted dose curve.
Assay: G protein-coupled receptor (GPCR) small molecule agonists, calcium flux assay: HEK293 wild type cell line counter screen (AID 1920065)
Conditions: HEK293 WT calcium flux, fluorescence, agonist mode; series mostly up to 57.6 µM
From the text: U.S. Tox21 Program National Center for Advancing Translational Sciences [NCATS] Division of Preclinical Innovation [DPI] U.S. Environmental Protection Agency [EPA] National Institutes of Environmental Health Sciences [NIEHS] National Toxicology Program [NTP] U.S. Food and Drug Administration [FDA] Assay overview: The increased intracellular calcium release that occurred upon G protein-coupled receptor (GPCR) activation led to the frequent use of calcium flux assays to detect GPCR activation. For the purpose of studying and screening compounds that may activate GPCR, receptor-overexpressing models were typically generated using Hek293 wild-type (WT) cells. In order to eliminate the compounds that may have induced calcium release for non-specific activation, a counter-assay utilizing calcium flux on Hek293 WT cells was performed. The data were formulated in order to serve as a control for any calcium flux detection utilizing Hek293 cells with either GPCR overexpression or gene modification. The procurement of Hek293 WT cells from ATCC. Fluorescence intensity can be utilized to determine the activation of the compound in a calcium flux assay. As a counter control, this cell line was utilized to screen the Tox21 10K compound library.
Assay Protocol Summary: Hek293 cells were dispensed at 1500cells/4uL/well in 1536-well black wall/clear bottom plates using a multidrop dispenser. After the assay plates were incubated at a 37 C/5% CO2 incubator for 18 hours, 4 uL of Calcium Dye Solution was added to each well. The plates were incubated at 37 C for 1 hour. For agonist mode, 23 nL of compounds dissolved in DMSO, positive control (ATP) or DMSO only was transferred to the assay plate by a pin tool station. The fluorescence intensity in the plates was measured using FDSS 7000EX kinetic plate reader with a filter set of Ex/Em=480/540 for 3 min at 1 sec intervals. Each test compound was measured at 15 concentrations and in triplicates.
On the % scale 0 is the no-effect control and ±100 the full control effect.

Compound | outcome | activation
CC(=O)c1ccc2ccc3ccccc3c2c1 | inactive | –
Cc1ccc(N(CC2=NCCN2)c2cccc(O)c2)cc1 | inactive | –
COc1cc2c(cc1OC)CN(C(=O)[C@H](C)N[C@@H](CCc1ccccc1)C(=O)O)[C@H](C(=O)O)C2 | inactive | –
COc1ccc2c(c1)C(=O)N(CCc1ccc(S(=O)(=O)NC(=O)NC3CCCCC3)cc1)C(=O)C2(C)C | inactive | –
CCN(CC)c1ccc(N)cc1 | inactive | –
Cc1nccn1CC1CCc2c(c3ccccc3n2C)C1=O (stereo not given) | inactive | –
CCCCN(CCCC)C(C(N)=O)c1ccc(OC)cc1 (stereo not given) | inactive | –
CC(C)CCCCCCOC(=O)CCCCC(=O)OCCCCCCC(C)C | inactive | –
CC1=C(C(=O)OC(C)C)C(c2cccc([N+](=O)[O-])c2)C(C(=O)OC2CN(C(c3ccccc3)c3ccccc3)C2)=C(N)N1 (stereo not given) | inactive | –
CCOC(=O)CC(C)O (stereo not given) | inactive | –
CCC1=C(C)CN(C(=O)NCCc2ccc(S(=O)(=O)NC(=O)NC3CCC(C)CC3)cc2)C1=O (stereo not given) | inactive | –
CN1C[C@H](C(=O)N[C@]2(C)O[C@@]3(O)[C@@H]4CCCN4C(=O)[C@H](Cc4ccccc4)N3C2=O)C[C@@H]2c3cccc4[nH]cc(c34)C[C@H]21 | inactive | –
O=C1C(=O)c2ccccc2C(O)=C1C1CCC(c2ccc(Cl)cc2)CC1 (stereo not given) | inactive | –
CCCCCCCC/C=C\CCCCCCCCCCCC(=O)O | inactive | –
Cc1cn([C@@H]2O[C@H](CO)[C@@H](O)[C@@H]2F)c(=O)[nH]c1=O | inactive | –
C[C@@H]1CC[C@@]2(OC1)O[C@H]1C[C@H]3[C@@H]4CC[C@H]5C[C@@H](O)CC[C@]5(C)[C@H]4CC(=O)[C@]3(C)[C@H]1[C@@H]2C | – | 1.09% [at 5.23 µM]
CCCCCCCCOS(=O)(=O)O | inactive | –
O=C(O)c1cn(C2CC2)c2cc(Cl)c(F)cc2c1=O | inactive | –
Clc1cc(Cl)c(Cl)nc1Cl | inactive | –
O=C(O)c1ccc(Cl)cc1Cl | inactive | –

Compound | outcome | activation
OCc1ccccn1 | inactive | –
COc1ccc(-c2coc3cc(O)ccc3c2=O)cc1 | inactive | –
COc1ccc2sc(C(=O)Nc3nnn[nH]3)c(OC(C)C)c2c1 | inactive | –
O=C(O)C(Cc1cc(I)c(O)c(I)c1)c1ccccc1 (stereo not given) | inactive | –
Cc1cn[nH]c1 | inactive | –
O=C(OOC(=O)c1ccccc1)c1ccccc1 | inactive | –
COc1cc2nc(N3CCN(C(=O)c4ccco4)CC3)nc(N)c2cc1OC | – | 0.594% [at 11.8 µM]
CCCCC1=NC2(CCCC2)C(=O)N1Cc1ccc(-c2ccccc2-c2nn[nH]n2)cc1 | inactive | –
CCN(CC)CCOC(=O)C1(c2ccccc2)CCCC1 | inactive | –
CC[C@@H](CO)NCCN[C@@H](CC)CO | inactive | –
CC(C)(C#N)Nc1nc(Cl)nc(NC2CC2)n1 | inactive | –
COc1cc2[nH]c(=O)[nH]c(=O)c2cc1OC | inactive | –
NC12CC3CC(CC(C3)C1)C2 | inactive | –
O=C1O[C@@H]2[C@@H](O)[C@H](O)O[C@@H]2[C@H]1O | inactive | –
NC(=O)CC[C@@H](N)C(=O)O | inactive | –
CC1(C)S[C@@H]2[C@H](NC(=O)C(c3ccccc3)S(=O)(=O)O)C(=O)N2[C@H]1C(=O)O (stereo not given in full) | inactive | –
O=C(O)Cc1c(Cl)ccc(Cl)c1Cl | inactive | –
C=CC(=O)OCCOCCOC(=O)C=C | inactive | –
OCCN(CCO)c1ccccc1 | inactive | –
CCN1CCCC1CN (stereo not given) | inactive | –

Source: PubChem BioAssay (Tox21)
